# In PubChem BioAssay (NCI):
# About 83,000 compounds went through this panel and 20% of them were active in at least one assay; those are over-represented in the sample as a whole.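 A percent growth of 40 corresponds to 60% growth inhibition; 0 means no net growth; -100 means all cells died. Active threshold: below 10.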 Unmarked numbers belong to inactive results. Activity calls are given as the source filed them.
# What was measured:
# Experiment in all cases: NCI-60 one-dose screen, 48 h (100 = growth as untreated, 0 = no growth, -100 = all killed)
# Settings in all cases: 10 µM unless noted
# DU-145 prostate = system: DU-145 prostate
# K-562 leukemia = system: K-562 leukemia
# MALME-3M melanoma = system: MALME-3M melanoma
# MDA-MB-231 breast = system: MDA-MB-231 breast
# RXF 393 renal = system: RXF 393 renal
# SF-268 CNS = system: SF-268 CNS
# SF-295 CNS = system: SF-295 CNS
# SF-539 CNS = system: SF-539 CNS
# UACC-257 melanoma = system: UACC-257 melanoma
# M14 melanoma = system: M14 melanoma
# HCT-15 colon = system: HCT-15 colon
# HT29 colon = system: HT29 colon
# SNB-75 CNS = system: SNB-75 CNS
# SNB-19 CNS = system: SNB-19 CNS
# U251 CNS = system: U251 CNS
# PC-3 prostate = system: PC-3 prostate
# SK-MEL-5 melanoma = system: SK-MEL-5 melanoma
# UACC-62 melanoma = system: UACC-62 melanoma
# LOX IMVI melanoma = system: LOX IMVI melanoma
# SK-MEL-28 melanoma = system: SK-MEL-28 melanoma
SMILES,growth (DU-145 prostate),growth (K-562 leukemia),growth (MALME-3M melanoma),growth (MDA-MB-231 breast),growth (RXF 393 renal),growth (SF-268 CNS),growth (SF-295 CNS),growth (SF-539 CNS),growth (UACC-257 melanoma),growth (M14 melanoma),growth (HCT-15 colon),growth (HT29 colon),growth (SNB-75 CNS),growth (SNB-19 CNS),growth (U251 CNS),growth (PC-3 prostate),growth (SK-MEL-5 melanoma),growth (UACC-62 melanoma),growth (LOX IMVI melanoma),growth (SK-MEL-28 melanoma)
CC[C@]12C=CCN3CC[C@@]4(c5ccc(OC)cc5N(C)[C@H]4[C@@](O)(C(=O)OC)[C@@H]1OC(=O)CCC(=O)O[C@H]1CC[C@H]4[C@@H]5CC[C@H]6CC(=O)CC[C@]6(C)[C@H]5CC[C@]14C)[C@@H]32,43.7%,8.73% (active),42.5%,34.6%,25.9%,46.2%,7.7% (active),47.3%,26.9%,26%,15.1%,-2.17% (active),41.9%,37.5%,18.1%,12.3%,7.1% (active),29.3%,27.9%,46.5%
C/C(=N/Nc1nc2ccccc2n1C)c1ccccn1,16.2%,5.81% (active),11.6%,28.8%,-12.5% (active),10.7%,8.08% (active),0.5% (active),-29.2% (active),-4.55% (active),25.3%,14.7%,28%,15.2%,0.141% (active),19.1%,-6.67% (active),-26.5% (active),-39.4% (active),27.6%
COc1ccc(Nc2nc(SCC(C)C)nc(-c3ccc(F)cc3)c2C#N)cc1,79.4%,19.3%,61.9%,89.3%,74%,74.9%,40.6%,66.1%,73%,49.3%,46%,24.3%,70.6%,50.3%,56.7%,49.2%,53.6%,40.6%,57.8%,72.2%
COc1cc(NC(=O)Nc2cnc(Nc3ccc(N4CCOCC4)cc3)nc2Oc2ccc(F)cc2)cc(OC)c1,86.3%,72.5%,62.7%,87.6%,77.8%,75.8%,109%,89.1%,78%,91.7%,104%,86.9%,100%,96%,78.8%,83%,80.6%,106%,91%,106%
Nc1c(C(=O)Nc2cccc3ccccc23)sc2nc3c(cc12)CCCCC3,18.4%,8.68% (active),75.7%,49.4%,17.5%,46.3%,21.1%,-1.19% (active),63%,1.3% (active),28.6%,19.1%,19.4%,27.2%,16.8%,34.1%,37.1%,38%,38.4%,71.7%
CCN1CCN(c2ccc(NC(=O)Nc3nc4ccc(-c5ccccc5OC)cc4s3)cc2)CC1,-84.4% (active),-67.4% (active),-80.3% (active),-74% (active),-74.2% (active),-59.4% (active),-79.9% (active),-82.6% (active),-71.9% (active),-70.1% (active),-83.2% (active),-92% (active),-19.8% (active),-82.8% (active),-87% (active),-83.8% (active),-98.8% (active),-85.3% (active),-86.4% (active),-79.3% (active)
COc1ccc(-c2[nH]c3ccc(OC)cc3c2C=C(C#N)C#N)cc1,12.5%,4.8% (active),60%,53.7%,34.4%,52.7%,-47.1% (active),23.2%,60.2%,-13.3% (active),38.6%,15%,21.3%,76.2%,35.7%,21.7%,15.5%,33.1%,63%,54.2%
NS(=O)(=O)c1ccc(N2Cc3cc(Cl)ccc3OC3=C2C(=O)N(CC2CCCCC2)C3=O)cc1,-94% (active),-38% (active),-77% (active),-74.5% (active),-89.7% (active),-83.9% (active),-19.3% (active),-99.4% (active),-79% (active),-67.7% (active),-79.2% (active),-67.4% (active),-98.4% (active),-6.19% (active),-91.3% (active),-61.9% (active),-94.4% (active),-76.1% (active),-86.2% (active),-93.1% (active)
C=CCn1c(CN2CCN(c3cc4c(cc3F)c(=O)c(C(=O)O)cn4C3CC3)CC2)n[nH]c1=S,103%,89.6%,85.4%,116%,115%,97.5%,101%,98.8%,105%,107%,103%,90.5%,99.8%,107%,103%,101%,106%,99.9%,81.8%,97.2%
COc1ccccc1C(=O)/C=C/c1cc2cccc(OC)c2[nH]c1=O,16.5%,5.33% (active),-0.686% (active),-0.926% (active),-43.5% (active),2.36% (active),14.1%,-10% (active),33.6%,9.63% (active),-12.5% (active),-39.1% (active),34.3%,-4.63% (active),-55.7% (active),31.1%,-39.2% (active),-29.1% (active),-63.5% (active),2.94% (active)
COc1cc(NC(=O)Nc2cnc(Nc3ccc(N4CCOCC4)cc3)nc2Oc2ccc(C(F)(F)F)cc2)cc(OC)c1,118%,95.3%,118%,96.7%,110%,101%,111%,103%,101%,107%,103%,95.5%,84.4%,99.5%,97.3%,93.3%,101%,105%,95.6%,116%
NCCCn1c2c(c3cc(-c4ccn[nH]4)ccc3c1=O)C(=O)c1ccccc1-2,33.8%,6.99% (active),75.2%,68.1%,79.5%,52.8%,61.7%,75.2%,102%,74.8%,31.2%,9.31% (active),42.2%,55%,37.1%,50%,58.4%,78%,47.1%,111%
N#CC1(C#N)C2=C(CCCC2)NC(c2c(F)cccc2Cl)C1(C#N)C#N (stereo not given),89.7%,25.8%,74.7%,87.5%,78.2%,89.9%,81.3%,50.1%,75.2%,49.5%,66.9%,17.3%,51.1%,69.2%,60.7%,72.1%,63.9%,40.8%,53.4%,65.8%
NS(=O)(=O)c1ccc(-n2ncc(NC(=O)Nc3ccc(S(=O)(=O)Nc4nccs4)cc3)c2-c2ccccc2)cc1,109%,96.1%,97.2%,112%,120%,101%,99.3%,98.2%,104%,95.8%,104%,99.9%,65.7%,103%,102%,111%,105%,98.4%,101%,102%
